Results published in PubChem BioAssay (NCI).
The panel holds about 83,000 compounds, 20% with a hit somewhere; the sample as a whole holds those more often.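 A percent growth of 40 corresponds to 60% growth inhibition; 0 means no net growth; -100 means all cells died. Active threshold: below 10.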 Values without a mark were called inactive. Activity calls are given as the source filed them.

These compounds were tested on ACHN renal (assay: NCI-60 one-dose screen, 48 h (100 = growth as untreated, 0 = no growth, -100 = all killed)). Conditions: 10 µM unless noted.
Description: Growth inhibition of the ACHN human tumor cell line is measured as a screen for anti-cancer activity. Cells are grown in 96 well plates and exposed to the test compound for 48 hours. Compounds are tested at a single concentration, which is 10^-5 M for most compounds. The reported endpoint is percent growth (GI% or GIPRCNT), where numbers from 0 - 100% represent growth inhibition, and numbers from -100% - 0 represent cell death. For example, a value of 40 represents 60% growth inhibition. A value of 0 means no net growth occurred over the course of the experiment. A value of -40 indicates 40% of cells at the beginning of the experiment died by the end of the experiment. A value of -100 means all cells are dead at the end of the experiment.
NCI-60 Human Tumor Cell Lines Screen was performed using the standard one-dose NCI protocol, which is described in more detail at https://dtp.cancer.gov/discovery_development/nci-60/default.htm.
Compounds with GIPRCNT values below 10 were considered active. Activity score was based on GIPRCNT using the following formula: […]
Score is 0 for GIPRCNT values of 100 or above, 50 for GIPRCNT values of 0, and 100 for GIPRCNT values of -100.
For `O=C(CF)N(O)c1ccc(/C=C/c2ccccc2)cc1`, the growth was 13.9%. `CC1=C(SCCC(=O)OCC(=O)NCCC[Te]c2ccccc2)C(=O)c2ccccc2C1=O` was tested, and the growth was 12.4%. For `Cc1nnc([S-])s1.[Au+].c1ccc([PH+](c2ccccc2)c2ccccc2)cc1`, the growth was -89.4% (active). With `FC(F)=C(F)c1ccccc1` the growth was 110%. In the case of `COc1cccc2c1C(=O)c1c(O)c3c(c(O)c1C2=O)CC(O)(/C(C)=N/NC(=O)CCC(=O)N/N=C(\C)C1(O)Cc2c(O)c4c(c(O)c2C(OC2CC(N)C(O)C(C)O2)C1)C(=O)c1c(OC)cccc1C4=O)CC3OC1CC(N)C(O)C(C)O1` (stereo not given), the growth is reported as -34.9% [5 µM] (active). Work on `O=C1NC(=O)C(Cc2ccccc2)(Cc2ccccc2)C(=O)N1` yielded a growth of 114%. Compound `CCN1CC2(CN(CC)C1=S)C(=O)NC(=O)NC2=O` has a growth of 99%. In the case of `CC[CH2][Pb]([CH2]CC)([CH2]CC)[O]C(=O)C(F)(F)F`, the growth is reported as -100% (active). Work on `O=C(CCF)c1ccc(O)cc1` yielded a growth of 106%. `O=C1NC(=O)C(CN2C(=O)C3(c4ccccc42)[C@H](Cl)C(=O)N3c2ccccc2)C(=O)N1` (stereo not given in full) was tested, and the growth was 88.7%. `CC[C@@]1(C2O[C@@H](C3O[C@@](O)(CC)[C@H](C)C[C@@H]3C)C[C@@H]2C)CC[C@H]([C@]2(C)CCC3(C[C@H](O)[C@@H](C)[C@@H]([C@H](C)[C@@H](OC)[C@H](C)C(=O)O)O3)O2)O1` (stereo not given in full) gave a growth of 32%. `O=S(=O)(O)c1ccc(-c2ccc([As](=O)(O)O)cc2)cc1` showed a growth of 105%. `CC1(C)N=C(N)N=C(N)N1c1ccc(OCCCCNC(=O)Nc2cccc(S(=O)(=O)F)c2)c(Cl)c1` showed a growth of 94.9%. In the case of `CN1C(=O)NC(=O)C(N=Nc2ccc(Cl)cc2)C1=O` (stereo not given), the growth is reported as 87.9%. With `Cn1cnnc1[S-].[Au+].c1ccc([PH+](c2ccccc2)c2ccccc2)cc1` the growth was -42.3% (active). In the case of `O=[As]c1ccc(C(=O)c2ccc(Oc3ccccc3)cc2)cc1` (stereo not given), the growth is reported as -100% (active). In the case of `C=CCN1C(=O)C(CC)(CCC(C)C)C(=O)NC1=S` (stereo not given), the growth is reported as 110%. In the case of `c1ccc([As]=[As]c2ccccc2)cc1` (stereo not given), the growth is reported as -99.1% (active). Work on `CC(=O)O[C@H]1CCC2(C)C(=CCC3C2CCC2(C)/C(=N/OC(=O)c4ccc(N(CCCl)CCCl)cc4)CCC32)C1` (stereo not given in full) yielded a growth of 46.4%. For `C[CH2][Pb]([CH2]C)([CH2]C)[O]C(=O)COC`, the growth was 12.7%. `CCOP(=O)(OCC)Oc1ccc(Sc2ccc(OP(=O)(OCC)OCC)cc2)cc1` gave a growth of 115%. With `C/C(=C\C(=O)O[C@H]1[C@@H]2[C@H](C)CC[C@H]2[C@]2(C)O[C@@]1(C1CCCCC1)C[C@H]2OC(=O)CO)c1ccccc1` the growth was -16.5% (active). Work on `Fc1ccc(C2=NN(c3ccccc3)C(c3sc(N(CCCl)CCCl)nc3Cl)C2)cc1` (stereo not given) yielded a growth of 79.4%. In the case of `Oc1ccc(O)c2c1C1(Cl)C(Cl)=C(Cl)C2(Cl)C1(Cl)Cl`, the growth is reported as 48.2%. `Cc1cc(N(CCCl)CCCl)ccc1C=Nc1ccc2ccccc2c1` showed a growth of 57%. With `CCOC(=O)/C(C#N)=C/c1ccc(N(CCCl)CCCl)cc1` the growth was 72.8%. `COC1=CC(=O)OC(CCc2ccc3c(c2)OCO3)C1` (stereo not given) gave a growth of 107%. Work on `O=CC(Br)C(Br)c1ccccc1` (stereo not given) yielded a growth of 86.2%. In the case of `c1ccc(CCN2CCCCC2Cc2ccccc2)cc1` (stereo not given), the growth is reported as 94.6%. Work on `CC12CCC(=O)C=C1CCC1C2CCC2(C)C(C(=O)COC(=O)Cc3ccc(N(CCCl)CCCl)cc3)CCC12` (stereo not given) yielded a growth of 40.3%. `ClCCN(CCCl)c1ccc(/C=C\c2ccnc3ccccc23)cc1` showed a growth of 76%. In the case of `C/C(=N/OC(=O)N(C)C)c1cc(Cl)ccc1Cl`, the growth is reported as 100%. `CC1([N+](=O)[O-])COP(=O)(Nc2ccc(F)cc2)OC1` (stereo not given) showed a growth of 98.8%. With `O=C(Nc1ccc(S(=O)(=O)F)cc1)Oc1ccccc1` the growth was 106%. `CN1CC2CCC(C1)C2=O` gave a growth of 102%. `COc1ccc(-c2ccc(OC)c(OC)c2OC)cc1` showed a growth of 55.8%. `CCCCn1cc(C(=O)/C(C#N)=C/c2cc3ccccc3nc2Cl)c2cc(OC)ccc21` gave a growth of 79%. Work on `CC(/C=N/N=C(N)N)=N\N=C(N)N` yielded a growth of 80.9%. For `Oc1c(Br)cc(Br)cc1Br.[Cu+2]`, the growth was 105%. With `O=[N+]([O-])c1cccc([As]=[As]c2cccc([N+](=O)[O-])c2)c1` (stereo not given) the growth was -100% (active).
